Screening data deposited in PubChem BioAssay by several laboratories.
A selection: hits, their analogues and other compounds. The true share with any hit is near 2%.
MsrA inh: inhibits bovine methionine sulfoxide reductase A | purified bovine MsrA, absorbance read-out | inhibition, % at 15.5 µM | 360,000 compounds, 0.75% hits; in the data active means inhibition above about 4.5%
PKA-R1A act: PKA-R1A complex activation; PKA-R1A dissociation, Cy5-IP20 fluorescence polarization; scaled: DMSO 0%, 113 µM cGMP 100%; 340,000 compounds, 0.083% hits; activation, % at 11.4 µM;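 active means percent activation above the mean of all tested compounds plus 3 SD, cut at about 19% in these data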;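 further: higher means more PKAc released from R1A so a rise in polarization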
PKA-R2B act: activates the human PKA-R2B holoenzyme complex; PKA-R2B holoenzyme dissociation, Cy5-IP20 fluorescence polarization; R2B truncated from residue 108, S112A mutant; 0% DMSO only, 100% 113 µM cGMP; activation, % at 11.4 µM; P22694+P31323; 340,000 compounds, 0.079% hits; AID 504700;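 active means activation above a cutoff set at the mean over all compounds plus 3 SD, cut at about 18% in these data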;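 further: higher means more holoenzyme dissociation and a rise in polarization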
Target sequence (P31323 whole entry, looked up, other chains not shown, the tested form may be a part): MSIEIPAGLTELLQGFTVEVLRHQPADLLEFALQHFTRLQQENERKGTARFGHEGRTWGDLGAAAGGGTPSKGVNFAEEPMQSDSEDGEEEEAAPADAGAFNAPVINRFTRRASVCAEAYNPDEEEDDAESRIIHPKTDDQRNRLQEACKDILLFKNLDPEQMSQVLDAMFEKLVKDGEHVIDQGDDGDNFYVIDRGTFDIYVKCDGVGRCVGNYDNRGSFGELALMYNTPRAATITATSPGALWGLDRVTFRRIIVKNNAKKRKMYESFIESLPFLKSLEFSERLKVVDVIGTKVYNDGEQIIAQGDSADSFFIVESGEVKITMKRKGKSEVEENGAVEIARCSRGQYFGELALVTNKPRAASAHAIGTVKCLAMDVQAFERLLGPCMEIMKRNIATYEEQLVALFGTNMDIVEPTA
SUMO Mot1 rescue: blocks SUMOylation pathway, rescuing yeast Mot1-301 growth | 320,000 compounds, 1% hits | growth rescue, % at 18.8 µM | S. cerevisiae Mot1-301 growth rescue, ATP luminescence, 38.5C; percent above DMSO median, 100 means doubled;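 active means every valid replicate shows activation above 250% relative to neutral control wells; inactive means the rest, any valid replicate at or below 250%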
bovine MsrA act: activators of bovine methionine sulfoxide reductase A. purified bovine MsrA, absorbance read-out. activation, % at 10.6 µM. 360,000 compounds, 0.3% hits. AID 602163; in the data active means activation above about 7.5%
Mot1 SUMO dose: SUMO pathway inhibitors in yeast Mot1-301 growth; S. cerevisiae Mot1-301 galactose growth, ATP luminescence, 24 h; -100 = growth of slx-deleted rescue strain; AID 493004; 2,300 tested, under 10 active; growth activity, percent, % at 42 µM; shares compounds with SUMO Mot1 rescue;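 active means Signal drops as the depositor expects, and the fitted half-maximal dose is no more than ten times the top valid tested dose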;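 further: more negative values mean stronger growth rescue toward the control strain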
A number is an active result.

`COC(=O)/C(=C/c1c[nH]c2ccccc12)NC(C)=O` gave MsrA inh inactive, PKA-R1A act inactive, PKA-R2B act inactive, SUMO Mot1 rescue inactive and bovine MsrA act inactive.
O=C(/C=C/c1ccc(F)cc1)NCC1(c2ccccc2)CCOCC1 was read as MsrA inh inactive, PKA-R1A act inactive, PKA-R2B act inactive, SUMO Mot1 rescue 542, bovine MsrA act inactive and Mot1 SUMO dose inactive.
`O=C(N[C@H](C(=O)N1CCC[C@H]1C(=O)NCCc1ccccc1Cl)C1CCCCC1)C1CC1` gave MsrA inh inactive.
Screening Cc1c(C2(O)CCCCC2)[nH]c2cc(C(F)(F)F)ccc12 returned MsrA inh inactive, PKA-R1A act inactive, PKA-R2B act inactive, SUMO Mot1 rescue inactive and bovine MsrA act inactive.
N#Cc1cc2c(nc1SCc1cccnc1)CCC2 was read as MsrA inh inactive, PKA-R1A act inactive, PKA-R2B act inactive, SUMO Mot1 rescue active, bovine MsrA act inactive and Mot1 SUMO dose inactive.
`CC1C(=O)CC(c2ccccc2)NC1c1ccccc1` (stereo unspecified) gave MsrA inh inactive, PKA-R1A act inactive, PKA-R2B act inactive, SUMO Mot1 rescue 789, bovine MsrA act inactive and Mot1 SUMO dose inactive.
Screening O=C(N/N=C/c1ccc(Cl)s1)c1ccccc1[N+](=O)[O-] returned MsrA inh inactive, PKA-R1A act inactive, PKA-R2B act inactive, SUMO Mot1 rescue 805.0, bovine MsrA act inactive and Mot1 SUMO dose inactive.
Screening O=C(NCc1ccccc1)[C@H]1CCCN1C(=O)[C@H]1CCCN1C(=O)c1ccc(OC(F)(F)F)cc1 returned MsrA inh inactive.
For CCCCOCCCNC(=O)C[C@H]1C[C@@]2(C(=O)OC)C(=C[C@H](COCc3ccccc3)O[C@@H]2C)N(CCC2=CCCCC2)C1=O the results were MsrA inh inactive.
`Nn1c(SCc2cc([N+](=O)[O-])cc3c2OCOC3)nnc1-c1ccccn1` gave MsrA inh inactive, PKA-R1A act inactive, PKA-R2B act inactive, SUMO Mot1 rescue 530.7, bovine MsrA act inactive and Mot1 SUMO dose inactive.
For Cc1ccc(S(=O)(=O)/N=C2/NC(=O)/C(=C\c3ccccc3)S2)cc1 the results were MsrA inh inactive, PKA-R1A act inactive, PKA-R2B act inactive, SUMO Mot1 rescue inactive and bovine MsrA act inactive.
`O=C1CCc2cc(S(=O)(=O)N3CCC(C(=O)NC4CCCC4)CC3)ccc2N1` gave MsrA inh inactive, PKA-R1A act inactive, PKA-R2B act inactive, SUMO Mot1 rescue 518.1, bovine MsrA act inactive and Mot1 SUMO dose inactive.
For CCCCNS(=O)(=O)c1ccc2c(c1)oc(=O)n2CC(=O)OCC the results were MsrA inh inactive, PKA-R1A act inactive, PKA-R2B act inactive, SUMO Mot1 rescue 540, bovine MsrA act inactive and Mot1 SUMO dose inactive.
Screening Cc1ccc(NC(=O)CSCC(=O)N(C)Cc2ccc(Cl)c(Cl)c2)cc1 returned MsrA inh inactive, PKA-R1A act inactive, PKA-R2B act inactive, SUMO Mot1 rescue inactive and bovine MsrA act inactive.
For COc1ccc(/C=C2\SC(=S)N(CCCC(=O)Nc3cc(C)on3)C2=O)cc1OC the results were MsrA inh inactive, PKA-R1A act inactive, PKA-R2B act inactive, SUMO Mot1 rescue active, bovine MsrA act inactive and Mot1 SUMO dose inactive.
Screening COC(=O)c1cc2c(c3c4cc(F)ccc4n(S(=O)(=O)c4cccc(C)c4)c13)C(=O)N(C)C2 returned MsrA inh inactive.
`O=C(O)c1ccc(N=C2NC(=O)C(CO)(CO)S2)cc1` gave MsrA inh inactive, PKA-R1A act inactive, PKA-R2B act inactive, SUMO Mot1 rescue 767, bovine MsrA act inactive and Mot1 SUMO dose inactive.
Screening CN(C)S(=O)(=O)N1CCc2ccccc2C1 returned MsrA inh inactive, PKA-R1A act inactive, PKA-R2B act inactive, SUMO Mot1 rescue active, bovine MsrA act inactive and Mot1 SUMO dose inactive.
For C=CCn1c(=N)c(C(=O)NCCCOC)cc2c(=O)n3ccccc3nc21 the results were MsrA inh inactive, PKA-R1A act inactive, PKA-R2B act inactive, SUMO Mot1 rescue 603, bovine MsrA act inactive and Mot1 SUMO dose inactive.
Screening CCn1c2c(n(C(C)=O)c1=O)C=C(C(=O)N1CCCC1)C(C)C(c1ccccc1)=C2 (stereo unspecified) returned MsrA inh inactive.
For COc1ccc(C2CC(=O)C(c3ccc4ccccc4c3)=CN2Cc2ccccc2)cc1 (stereo unspecified) the results were MsrA inh inactive.
CN(C(=O)[C@@H](Cc1ccccc1)NC(=O)[C@H]1O[C@@H](n2cnc3c(=O)[nH]c(N)nc32)[C@H](O)[C@@H]1O)C1CCCCC1 was read as MsrA inh inactive.
`COC(=O)C1=C(C(=O)OC)C2CCCC1C1N=NN(c3ccccc3)C21` (stereo unspecified) gave MsrA inh inactive.
COc1ccc(NS(=O)(=O)c2cccc(C(=O)NNC(=O)c3cc(C)oc3C)c2)cc1 was read as MsrA inh inactive, PKA-R1A act inactive, PKA-R2B act inactive, SUMO Mot1 rescue inactive and bovine MsrA act inactive.
COc1ccc(-c2cc(C#N)nc(NN)n2)cc1 was read as MsrA inh inactive, PKA-R1A act inactive, PKA-R2B act inactive, SUMO Mot1 rescue inactive and bovine MsrA act inactive.
Screening Cc1cc(C(=O)NNC(=O)c2ccc(C)s2)c(C)o1 returned MsrA inh inactive, PKA-R1A act inactive, PKA-R2B act inactive, SUMO Mot1 rescue 476, bovine MsrA act inactive and Mot1 SUMO dose inactive.
`Cc1nc(-c2ccncc2)sc1C(=O)Nc1ccc(Br)cc1` gave MsrA inh inactive, PKA-R1A act inactive, PKA-R2B act inactive, SUMO Mot1 rescue 744.7, bovine MsrA act inactive and Mot1 SUMO dose inactive.
Screening NC1=NC(=O)C(=Cc2ccccc2)S1 returned MsrA inh inactive, PKA-R1A act inactive, PKA-R2B act inactive and bovine MsrA act inactive.
Cc1cc(Nc2cc(F)c(F)c(F)c2)cc(=O)n1-c1cc(F)c(F)c(F)c1 was read as MsrA inh inactive.
For COc1ccc(Cl)cc1NC(=O)C1CCCN(c2cc(C)nc3ncnn23)C1 (stereo unspecified) the results were MsrA inh inactive, PKA-R1A act inactive, PKA-R2B act inactive, SUMO Mot1 rescue 732.5, bovine MsrA act inactive and Mot1 SUMO dose inactive.
`O=C(O)c1ccc(Nc2ccc([N+](=O)[O-])c3nonc23)cc1` gave MsrA inh inactive, PKA-R1A act inactive, PKA-R2B act inactive, SUMO Mot1 rescue inactive and bovine MsrA act inactive.
Screening COC(=O)C1=C(C)N(C)C(=NCc2ccccc2C(F)(F)F)NC1c1ccc(C(F)(F)F)cc1 (stereo unspecified) returned MsrA inh inactive.
